Compound activity deposited in PubChem BioAssay by Johns Hopkins Ion Channel Center.
CHT allo act – CHT positive allosteric modulators, primary screen, cell-based, membrane potential dye, choline EC20; B-score at 10 µM; 0.49% of 310,000 active; CHT-expressing cells; hits give high values; LV-AA mutant CHT in HEK293 cells; High affinity choline transporter 1 (Homo sapiens), Q9GZV3;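 active means initial fluorescence not abnormally high and integrated response B-score, plate-corrected, over 3 SD above library mean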
TMEM16A inh – TMEM16A chloride channel inhibitors, primary screen, cell-based, HTS; 1.2% of 310,000 active; HEK293 TMEM16A/YFP iodide influx fluorescence, ionomycin; normalized B-score (activity score, 25-100; higher = stronger inhibition) at 10 µM; Anoctamin-1 (Mus musculus), Q8BHY3;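 active means ratio plate-corrected score three or more library SD toward inhibition, starting fluorescence score within five deviations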;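 further: score derived from kinetic fluorescence span divided by baseline fluorescence per well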
Target sequence (Q8BHY3 whole entry, looked up): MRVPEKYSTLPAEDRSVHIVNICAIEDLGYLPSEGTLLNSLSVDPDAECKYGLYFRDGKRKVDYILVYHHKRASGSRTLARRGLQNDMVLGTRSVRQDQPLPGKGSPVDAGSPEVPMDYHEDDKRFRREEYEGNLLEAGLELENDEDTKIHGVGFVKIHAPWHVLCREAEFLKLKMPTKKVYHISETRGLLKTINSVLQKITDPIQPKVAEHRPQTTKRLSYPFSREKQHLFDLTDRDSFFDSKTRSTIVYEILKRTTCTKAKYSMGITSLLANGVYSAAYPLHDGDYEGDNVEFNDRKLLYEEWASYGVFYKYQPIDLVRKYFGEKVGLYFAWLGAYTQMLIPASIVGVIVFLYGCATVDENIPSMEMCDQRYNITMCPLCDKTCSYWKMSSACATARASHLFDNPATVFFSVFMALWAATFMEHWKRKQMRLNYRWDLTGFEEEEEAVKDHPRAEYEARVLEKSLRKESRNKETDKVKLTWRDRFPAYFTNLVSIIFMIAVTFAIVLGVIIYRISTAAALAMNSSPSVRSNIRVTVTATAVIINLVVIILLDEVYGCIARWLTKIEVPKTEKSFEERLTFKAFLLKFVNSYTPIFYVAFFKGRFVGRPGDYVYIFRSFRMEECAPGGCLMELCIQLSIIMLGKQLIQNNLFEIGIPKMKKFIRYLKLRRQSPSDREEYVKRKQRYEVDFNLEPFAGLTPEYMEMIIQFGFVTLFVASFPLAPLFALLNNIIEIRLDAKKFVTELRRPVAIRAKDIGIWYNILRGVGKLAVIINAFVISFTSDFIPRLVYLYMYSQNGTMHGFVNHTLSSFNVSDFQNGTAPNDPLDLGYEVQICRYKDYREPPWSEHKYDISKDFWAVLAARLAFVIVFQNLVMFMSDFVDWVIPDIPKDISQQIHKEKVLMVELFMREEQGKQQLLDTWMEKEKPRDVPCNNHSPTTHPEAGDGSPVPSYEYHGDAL
TMEM16A act – TMEM16A chloride channel activators or potentiators, primary screen, cell-based, HTS; Anoctamin-1 (Mus musculus), Q8BHY3; HEK293 TMEM16A/YFP-H148Q/I152L, iodide quench fluorescence; hits give low values; B-score at 10 µM; 0.3% of 340,000 active;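 active means fluorescence-ratio B-score plate-corrected deviation score at least 3 library SD below zero, with starting fluorescence score within 5 deviations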;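 further: channel opened by trigger with iodide after compound preincubation; score built on the fluorescence ratio of max minus min over baseline; more negative score means more quench and so TMEM16A activation or potentiation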
CHT block – inhibitors of human choline transporter CHT; CHT-expressing cells, membrane potential dye, choline response; hits give low values; 0.86% of 310,000 active; B-score at 10 µM; AID 488975, 2010;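 active means B-score over 3 SD under the library average, and starting fluorescence ratio not unusually high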;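 further: choline stimulus applied at its EC90 after an EC20 pre-addition; B-score computed on integrated fluorescence ratio after choline addition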
CHT act confirm – CHT activators, confirmation, cell-based, membrane potential dye, duplicate | shares compounds with CHT allo act | CHT-expressing cells, membrane potential dye fluorescence (FDSS); % of choline EC20–EC90 response window; HEK293 expressing CHT LV-AA mutant; choline added at its EC20 | activation, % at 10 µM | 91% of 2,500 active | AID 504833, 2011;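 active means primary screen active, with duplicate mean activation above negative control mean plus 3 SD, cut at about 11% in these data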
HEK293 MP dye – membrane potential response in parental HEK293 cells, counter-screen for CHT activator project, cell-based, membrane potential dye. 62% of 2,500 active. AID 623908, 2012. ratio readout change at 10 µM, hits read low. membrane potential dye fluorescence (FDSS); measured after EC20 choline addition. shares compounds with CHT allo act;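 active means duplicate-averaged ratio beyond 3 SD from buffer wells, up or down, though filed actives are nearly all decreases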
Active calls of the source: *; i = inactive; . = no result shown. A selection: hits, their analogues and other compounds. The true share with any hit is near 2.3%.

SMILES | CHT allo act | TMEM16A inh | TMEM16A act | CHT block | CHT act confirm | HEK293 MP dye
O=C(CNC1=NCCC1)c1ccc2c(c1)OCCO2 | i | i | i | i | 36* | -28*
O=C1CC2CCCN2C=C1I (stereo not given) | . | . | i | . | . | .
O=C(CN1CCN(S(=O)(=O)c2cccc(Cl)c2)CC1)NCC1(N2CCOCC2)CCCCC1 | . | . | i | . | . | .
O=S(=O)(Nc1nc2ccccc2nc1N1CCN(CCO)CC1)c1cc(F)ccc1F | . | . | i | . | . | .
CC(C)Cn1c(N)c(C(=O)COC(=O)C2Cc3ccccc3CN2S(C)(=O)=O)c(=O)n(C)c1=O (stereo not given) | . | . | i | . | . | .
Cc1noc(C)c1COc1ccc(C(=O)NCc2cccs2)cc1 | . | . | i | . | . | .
CCOC(=O)c1c(C)n(-c2ccccc2)c2ccc(OCCN(C)C)cc12 | i | i | i | i | 31* | i
Cc1ccccc1C[n+]1cccc2ccccc21 | 7* | i | i | i | 52* | -42*
Cc1n(C)c2cc(Cl)ccc2[n+]1Cc1ccccc1 | 9.3* | i | i | i | 65* | -44*
COCCCNC(=O)/C(C#N)=C/c1c(N2CCN(C)CC2)nc2ccccn2c1=O | i | i | i | i | 48* | -42*
Cc1sc2nc3ccc(N4CCCC4)nn3c(=O)c2c1C | i | i | i | i | 38* | -38*
CCCn1c(=N)c(C#N)cc2c(=O)n3cccc(C)c3nc21 | 8.3* | i | . | i | 49* | -38*
CN(C)CC1CCCCC1OC(=O)c1ccc(Cl)cc1 (stereo not given) | i | i | i | i | . | .
C(=N\n1cnnc1)/c1ccccn1 | i | i | i | i | . | .
Cn1c(N)c(C(=O)COC(=O)c2ccc(Cl)nc2)c(=O)n(C)c1=O | 7.5* | i | i | i | 22* | -31*
N/C(=N\OC(=O)c1ccncc1)c1cccc([N+](=O)[O-])c1 | 7.3* | i | i | i | 37* | -46*
O=S(=O)(c1ccccc1)N1N=C(c2ccccc2)CC1c1ccco1 (stereo not given) | i | i | . | i | . | .
Cc1cc(NCCCn2ccnc2)n2nc(-c3ccc(Cl)cc3)cc2n1 | 8.9* | i | i | i | 38* | -80*
CCN(CC)CCCNC(=O)c1cn(C)c2ccc(S(=O)(=O)N(C)C)cc2c1=O | 6.4* | i | i | i | 55* | -35*
Cc1cc[n+]2cc(-c3cccc([N+](=O)[O-])c3)c(-c3cccc([N+](=O)[O-])c3)cc2c1 | 7* | i | i | i | 65* | -84*
CCOC(=O)N1CCN(CCC(=O)Nc2cc(C)ccc2OC)CC1 | i | i | i | i | . | .
Fc1cccc(CCN2CCNC[C@@H]2c2ccccc2)c1 | . | . | i | . | . | .
COc1ccccc1NC(=O)c1ccc(NC(=O)COC(=O)c2cccnc2Cl)cc1 | . | . | i | . | . | .
Cc1ccc(NC(=O)C2CCCN(S(=O)(=O)c3ccc4[nH]c(=O)ccc4c3)C2)c(C)c1 (stereo not given) | i | i | i | i | . | .
Cc1cc(C[n+]2ccsc2N)c2ncccc2c1 | i | i | i | i | 43* | -52*
SMILES | CHT allo act | TMEM16A inh | TMEM16A act | CHT block | CHT act confirm | HEK293 MP dye
CCOC(=O)[C@@H]1[C@H]2COc3cc(OC)ccc3[C@@H]2N2C(=O)N(c3cccc(Cl)c3)C(=O)[C@@]12C | i | i | i | i | . | .
CN(C)CCCNc1cc(-c2ccccc2)nc2cc(-c3cccc(F)c3)nn12 | i | i | i | i | . | .
CCOC(=O)N1CCC(n2c(SCC(=O)NCCc3ccc(S(N)(=O)=O)cc3)nc3ccccc3c2=O)CC1 | 15* | i | i | i | 35* | -21*
CC(=O)N=c1c(C#N)cc2c(=O)n3cccc(C)c3nc2n1CCCOC(C)C | i | i | i | i | 44* | -45*
Cc1c(C(=O)OCc2nc3ccsc3c(=O)[nH]2)oc2ccccc12 | . | . | i | . | . | .
COc1ccc(-n2c(-c3ccc(Br)cc3)c[n+]3c2CCc2ccccc2-3)cc1 | i | i | i | i | 91* | -29*
CCN(CC)c1ccc(/C=N/NC(=O)c2ccco2)cc1 | i | i | i | i | 31* | i
CCOc1ccc(C(=O)Nc2cc(C)on2)cc1OCC | i | i | i | i | 46* | -35*
Cc1oc(-c2ccc(Cl)cc2)nc1CN1CCC(C(=O)NCCCN2CCCC(C)C2)CC1 (stereo not given) | i | i | i | i | 55* | -28*
Oc1ccc(Nc2ccnc3cc(Cl)ccc23)cc1 | i | i | i | i | . | .
COc1ccc(C(C)=O)cc1CC(=O)Nc1cccc(S(=O)(=O)N2CCOCC2)c1 | . | . | i | . | . | .
N=c1n(CCN2CCCCC2)c2ccccc2n1CC(O)c1cccc(Br)c1 (stereo not given) | 11* | i | i | i | 37* | i
CCOC(=O)C1CCCN(C(=O)C(CCSC)NC(=O)COc2ccccc2)C1 (stereo not given) | . | . | i | . | . | .
C#CCOCCOCCOCCNc1nc(N2CCN(C(=O)CCCCCCCCCCNC(=O)[C@H](CCCCN)n3cc(C)nn3)CC2)nc(N2CCN(C(=O)CCCCCCCCCCNC(=O)[C@@H]([C@H](C)O)n3cc(C)nn3)CC2)n1 | i | i | i | i | 2 | -40*
CCC(C)N1CCC2(CC1)N=c1c(c3c4c5c(C)c(O)c3c(O)c1=NC(=O)C(C)=CC=C[C@H](C)[C@H](O)[C@@H](C)[C@@H](O)[C@@H](C)[C@H](OC(C)=O)[C@H](C)[C@@H](OC)C=CO[C@@](C)(O5)C4=O)N2 (stereo not given in full) | i | i | i | i | 22* | -42*
O=C(CNc1cccc(S(=O)(=O)N2CCCC2)c1)Nc1ccc(F)c(F)c1 | i | i | i | i | . | .
CCCCn1c(N)c(N(CCOC)C(=O)COC(=O)CCOc2ccc(C)cc2)c(=O)[nH]c1=O | . | . | i | . | . | .
COc1ccc(OC)c(C(=O)COC(=O)c2[nH]c(C)c(C(C)=O)c2C)c1 | . | . | i | . | . | .
CC[n+]1cc(-c2ccccc2)nc(N2CCOCC2)n1 | i | i | i | i | 41* | -39*
Cc1ccc2c(c1)N(C(=O)CCC(=O)NCCN1CCOCC1)CCO2 | i | i | i | i | . | .
CC(C)(C)OC(=O)n1cc(C(=O)c2ccccc2O)cn1 | i | i | i | i | . | .
